Measured values published in PubChem BioAssay AID2161 (National Center for Advancing Translational Sciences (NCATS), 2009).
Where “and” joins values, the source holds several entries; their conditions need not be identical. Identical values can stand only once. The list shows a part of the results. Unmarked numbers belong to inactive results. Calls of active or inactive are those of the source. Calls come from the whole dose curve; as a rule, active = well fitted inhibition curve with a large enough effect; inactive = no such curve, though single readings can be large or run the other way.

The compounds below were run against Papain (Carica papaya) (UniProt P00784) (assay: qHTS Assay for Inhibitors of Papain: Counterscreen for Cruzain Assay). Conditions: purified papain, Z-FR-AMC fluorescence cleavage; max response, negative = inhibition: active compounds read low.
Excerpt: Assay Provider: Shoichet, Brian; University of California, San Fancisco Screening Center PI: Austin, C.P. Screening Center: NIH Chemical Genomics Center [NCGC] The following papain assay is a counterscreen for a related protein cruzain (AID: 1478). Cruzain is a cysteine protease from the tropical parasite Trypanosoma cruzi. Activity against papain was used to help prioritize chemical series active against cruzain. Papain is a closely related cysteine protease known to utilize the same Z-FR-AMC fluorogenic substrate as cruzain. The fluorogenic assay used for cruzain was utilized here as well, with the exception of the reducing agent, which was 5 mM cystein here instead of DTT. Fluorogenic coumarin-based Z-FR-AMC substrate was used; proteolytic cleavage releases AMC, whose fluorescence is measured at 360 nm excitation and 450 nm emission. Purified papain was supplied by the labs of Profs. James McKerrow and Brian Shoichet, UC San Francisco. This assay had 0.01% Triton X-100 concentration.
Buffer: 100 mM Sodium Acetate, pH 5.5, 5 mM DTT, Triton X-100 concentration: 0.01%. Reagents/Controls: Buffer in columns 3 and 4 as negative control (no enzyme). Substrate solution: 2 uM final concentration of Z-FR-AMC (catalog number I-1160, Bachem) dispensed throughout the plate. Enzyme: 12 nM Papain final concentration. Assay Steps: Three uL of enzyme or buffer were dispensed to 1536-well Greiner black solid bottom plates. Compounds and controls (23 nL) were transferred via Kalypsys PinTool. The plates were incubated for 15 min at room temperature, and then 1 uL of substrate solution was added to start the reaction. The plates were immediately transferred to and read 4 times every 30 seconds for 2 min on ViewLux High-throughput CCD imager (Perkin-Elmer) using 360 nm excitation and 450 nm emission fluorescence protocol. The fluorescence intensity difference between the third and the first time points (time lapse of 60 seconds) was used to compute reaction progress. Data was normalized to neutral (no compound) and negative (no enzyme) controls.
Note: nearly all actives have a fitted effect of over 35% in size.
Potency is the fitted concentration of half-maximal effect.
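Throughout, for max response, negative = inhibition: 0% = no-compound wells and -100% = no-enzyme wells.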

Papain (Carica papaya), sequence (P00784 whole entry, looked up): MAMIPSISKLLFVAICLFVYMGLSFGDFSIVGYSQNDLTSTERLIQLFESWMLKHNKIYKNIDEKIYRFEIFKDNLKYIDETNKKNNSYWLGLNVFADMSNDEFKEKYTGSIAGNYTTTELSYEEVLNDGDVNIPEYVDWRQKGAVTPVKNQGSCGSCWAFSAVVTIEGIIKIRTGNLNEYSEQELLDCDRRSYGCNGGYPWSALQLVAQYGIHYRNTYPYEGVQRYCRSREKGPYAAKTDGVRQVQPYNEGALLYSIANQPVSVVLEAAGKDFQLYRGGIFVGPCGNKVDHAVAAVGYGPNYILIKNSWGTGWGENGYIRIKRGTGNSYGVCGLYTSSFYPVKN

SMILES	max response, negative = inhibition [%]	Potency
CCc1ccc(OCCCn2c(CCCNC(=O)C3CCCCC3)nc3ccccc32)cc1	-1.28	
N#Cc1nc(Nc2cccc(Cl)c2)nc(NC2CCCC2)n1		0.891 µM (active)
O=C1OC(/C=C/c2ccccc2)=NC/1=C/c1ccco1	-2.34	
CCN(CC)c1nc(C#N)nc(OC)n1		5.01 µM (active)
CC(C)C[C@H](NC(=O)[C@@H]1O[C@H]1C(=O)O)C(=O)NCCCCN=C(N)N		0.01 µM (active)
N#Cc1nc(N)nc(N(c2ccccc2)c2ccccc2)n1		8.91 µM (active) and 11.2 µM (active)
c1ccc2cc3c(NCCN4CCOCC4)ccnc3cc2c1	-50.2	
C=CC(=O)c1ccc2ccccc2c1		12.6 µM (active)
N#Cc1nc(Nc2cc(F)cc(Cl)c2)nc(NC2CCCC2)n1		1.12 µM (active)
Cc1ccc(SCCC(=O)OCC(=O)Nc2ncc(Cl)cc2Cl)cc1	-6.29	
C=CCNC(=O)c1ccc2nc(-c3ccco3)c(-c3ccco3)nc2c1	-64.7	
CCCCNC(=O)Cn1c(SCc2cccc(Cl)c2)nc2ccncc21	-12	
Cc1ccc(-c2c3c(=O)n(C)c(=O)n(C)c3cn2-n2cnnc2)cc1		28.2 µM (active)
O=C(OCN1C(=O)c2ccccc2C1=O)/C(=C\c1ccco1)NC(=O)c1ccccc1	-35.6	
Cn1c(C(=O)NCCN2CCc3ccccc3C2)cc2c(=O)[nH]c3ccccc3c21	-20.9	
